# From PubChem BioAssay (NCATS)
# A number with no mark means an inactive call. Active and inactive are the calls of the source. The call rests on the fitted dose curve; in most records, active means well fitted inhibition curve with a large enough effect; inconclusive means small, poorly fitted or top-dose-only effect; inactive means no such curve, though single readings can be large or run the other way.
# Assay: qHTS assay for measurement of the activity of small molecule inhibitors on Zika virus induced Caspase-3 activity in human astrocytoma cells (AID 1224859)
# Settings: SNB-19 ZIKV-induced caspase-3/7, luminescence, 6 h; series mostly up to 45.7 µM; activity change, negative = inhibition: at the top concentration
# Description: National Center for Advancing Translational Sciences [NCATS]
# Johns Hopkins University School of Medicine
# Increase in the Caspase-3 activity indicates an activation of apoptosis cell death pathway caused by Zika virus infection in certain types of neuronal cells including human neural progenitor cells (hNPCs), astrocytes, and astrocytoma cell line (SNB-19). This cell-based caspase-3 activity assay measures the increased caspase-3 activity in the astrocytoma cell line (SNB-19) after a 6-hour Zika virus infection with a luminescence readout. A decrease in the luminescence signal in this assay by small molecule treatment indicates an inhibitory effect of that small molecule on the Zika virus induced caspase-3 activity that may correlate with its effect on reduction of Zika virus caused cell death.
# The medium for SNB-19 cells is composed of RPMI 1640 (ATCC, Cat.# 30-2001), 10% fetal bovine serum (FBS) (GE healthcare Life Sciences, Cat.# SH30071.03), and 1% Pen/Strep (Gibco, Cat.# 15140-122). A Caspase-Glo 3/7 assay kit (catalog number G8092; Promega, Madison, WI) was used to detect caspase-3 activity induced by Zika virus infection in human cells. The reagent mixture was reconstituted as described in the protocol from the manufacturer. Polystyrene tissue culture treated and PDL coated white plates were obtained from Greiner Bio-One (Monroe, NC). Cells were seeded in 384- or 1536-well assay plates and cultured at 37 C with 5% CO2 for 16 to 20 hours. The typical cell seeding density in the 1536-well plate assay is 250 cells/well in 3ul medium for SNB-19 cells in tissue culture treated plates. Compounds were added to cells and incubated for one hour before addition of ZIKV solution to cells (2 FFU/cell). After incubation at 37 C with 5% CO2 for 6 hours, the reagent mixture of Caspase-Glo 3/7 assay kit was added to each well, followed by incubation at room temperature for 30 minutes. The luminescence intensity of the assay plates was measured using a ViewLux plate reader (PerkinElmer). Data were normalized by using the cell-containing wells without ZIKV as a negative control (0% induction of caspase 3/7 activity) and wells containing ZIKV infected cells (Caspase-3 activity induced) as a positive control (100% induction of caspase 3 activity). The percentage inhibitions of the increased Caspase-3 activity by small molecule inhibitors were then calculated.
# Potency means the concentration at half of the fitted maximal effect.
SMILES,"activity change, negative = inhibition",Potency
Nc1cc(C(F)(F)F)c(-c2cc(N3CCOCC3)nc(N3CCOCC3)n2)cn1,63%,
CCCCc1nc2cc(C=CC(=O)NO)ccc2n1CCN(CC)CC,32.5%,
CC(C)c1noc(N2CCC(COc3ccc(-c4ccc(S(C)(=O)=O)cc4)nc3)CC2)n1,-0.459%,
COc1ccc(C(=O)CC2(O)C(=O)Nc3c(Cl)ccc(Cl)c32)cc1 (stereo not given),48%,
COC(=O)Nc1nc2ccc(C(=O)c3ccc(F)cc3)cc2[nH]1,3.09%,
O=C(C=Cc1cccc(S(=O)(=O)Nc2ccccc2)c1)NO,38.1% [at 92.8 µM],
COC(=O)Nc1ccc(-c2nc(N3CCOCC3)c3cnn(C4CCN(Cc5cccnc5)CC4)c3n2)cc1,23.7%,
Nc1ccc(S(=O)(=O)Nc2ncccn2)cc1,-1.9%,
O=C(Nc1ncc(-c2cc(C(F)F)nn2-c2c(Cl)cccc2Cl)s1)C1CC1,26.6%,
C=CC(=O)Nc1cc2c(Nc3ccc(F)c(Cl)c3)ncnc2cc1C#CC(C)(C)N1CCN(C)CC1,432%,
CNC(=O)c1cc(Oc2ccc(NC(=O)Nc3cc(C(C)(C)C)nn3-c3ccc4ncccc4c3)c(F)c2)ccn1,-3.23%,
Nc1nc(Nc2ccc(S(N)(=O)=O)cc2)nn1C(=O)c1c(F)cccc1F,7.42%,
Cc1cc(C(=O)N2CCN(c3cccc(Cl)c3)CC2)n(-c2ccccc2)n1,18.7%,
Cc1cc(Nc2nc(N[C@@H](C)c3ccc(F)cc3)c(C#N)cc2F)n[nH]1,54.6%,
NC(=O)Nc1cc(-c2cccc(F)c2)sc1C(=O)N[C@H]1CCCNC1,127%,
CCC1=C[C@@H]2CN(C1)Cc1c([nH]c3ccccc13)[C@@](C(=O)OC)(c1cc3c(cc1OC)N(C)[C@@H]1[C@@](O)(C(=O)OC)[C@H](OC(C)=O)[C@]4(CC)C=CCN5CC[C@]31[C@@H]54)C2,-25.7%,
CCCNC(=O)Nc1ccc(Oc2ncnc3cc(OC)c(OC)cc23)cc1Cl,-3.8%,
Nc1ccc(C(=O)c2cc3c(ccc4ccccc43)[nH]2)cc1,-0.948%,
C=C1C(=CC=C2CCCC3(C)[C@@H]([C@H](C)C=CC=CC(O)(CC)CC)CC[C@@H]23)C[C@@H](O)C[C@@H]1O (stereo not given in full),14%,
COC(=O)C1=C(C)NC(C)=C(C(=O)OCCN2CCN(C(c3ccccc3)c3ccccc3)CC2)C1c1cccc([N+](=O)[O-])c1 (stereo not given),-5.46%,

SMILES,"activity change, negative = inhibition",Potency
CN[C@H]1CCc2cc(OC)c(OC)c(OC)c2-c2ccc(OC)c(=O)cc21,7.97%,
COc1cccc(-c2ccc(NC(=O)C3=C(C(=O)O)CCC3)c(F)c2)c1,,2.35 µM (active)
CN(C)CC=CC(=O)Nc1cc2c(Nc3ccc(F)c(Cl)c3)ncnc2cc1O[C@H]1CCOC1,25.1%,
Cc1c(C)n(Cc2ccc(-c3ccccc3C(=O)O)cc2)c2ccc(C(=O)N[C@@H](C)c3ccc([N+](=O)[O-])cc3)cc12,3%,
CCOC(=O)C1=C(C)NC2=C(C(=O)CC(C)(C)C2)C1c1ccc(-c2ccccc2)cc1 (stereo not given),-2.4%,
COc1cccc(Nc2c(C(N)=O)cnc3c(C)cc(S(=O)(=O)c4cccc(C(=O)N(C)C)c4)cc23)c1,70.2% [at 20.5 µM],
COc1ccc(CC2SC(=O)NC2=O)cc1C(=O)NCc1ccc(C(F)(F)F)cc1 (stereo not given),-1.14%,
O=C(CCCCCCC(=O)Nc1ccc([C@H]2O[C@@H](CSc3nc(-c4ccccc4)c(-c4ccccc4)o3)C[C@@H](c3ccc(CO)cc3)O2)cc1)NO,11.4%,
COc1cc2nccc(Oc3ccc(NC(=O)C4(C(=O)Nc5ccc(F)cc5)CC4)cc3)c2cc1OC,43.8%,
COc1ccc2c(c1)CC[C@@H](CN(C)CC(=O)O)[C@H]2c1ccccc1,20.8%,
NC(=O)c1c(OCc2c(F)cc(Br)cc2F)nsc1NC(=O)NCCCCN1CCCC1,18.3%,
C[C@H]1C[C@@H]2[C@@H]([C@@H](O)C[C@@]3(C)[C@H]2CC[C@]3(O)C(=O)CO)[C@@]2(C)C=CC(=O)C=C12,-3.53%,
CC(C)(O)c1cc2nc(-c3cnc(N)nc3)nc(N3CCOCC3)c2s1,39.8%,
Nc1ccccc1NC(=O)c1ccc(CNC(=O)OCc2cccnc2)cc1,13.8%,
CCOc1ccccc1OCCNC(C)Cc1ccc(OC)c(S(N)(=O)=O)c1 (stereo not given),-14.5%,
CNC(=O)c1nn(C)c2c1C(C)(C)Cc1cnc(Nc3ccc(N4CCN(C)CC4)cc3)nc1-2,56.1%,
CNC(=O)c1ccccc1Nc1nc(Nc2ccc(N3CCOCC3)cc2OC)ncc1Cl,41.5%,
CC(C)c1nn(-c2c(Cl)cccc2Cl)c2nc(Cc3ccc(OCCO)cc3)[nH]c(=O)c12,17.2%,
O=C(CCCCCCNC(=O)c1cnc(N(c2ccccc2)c2ccccc2)nc1)NO,32.2%,
C=CCn1c(=O)c2cnc(Nc3ccc(N4CCN(C)CC4)cc3)nc2n1-c1cccc(C(C)(C)O)n1,17.8%,
